This is an account of results in PubChem BioAssay.

Assay [1] can be described thus: antimalarial activity against Dd2 strain (AID 2302;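 active = growth inhibition above 50% at the single 2 µM test dose, taken to imply half-maximal potency below 2 µM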;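 also: 0% = DMSO untreated growth and 100% = chloroquine plus artemisinin killed control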). Conditions: P. falciparum Dd2 in RBCs, LDH growth readout, 72 h; at 2 µM; active compounds read high.
A short description of assay [2]: human hepatoma cell viability loss – ATP luminescence, cytotoxicity control for P. falciparum antimalarial project, primary screen (AID 2303;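 active = inhibition above 50%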;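 also: 0% = DMSO wells and 100% = digitonin-killed cells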). The conditions noted are these: HepG2 viability, 24-48 h, at 10 µM, active compounds read high.
Assay [3] addresses L-lactate dehydrogenase (Plasmodium falciparum (isolate CDC / Honduras)) (UniProt Q27743). The assay is described as follows: PfLDH activity inhibition – cell lysate, 3D7 strain, counter-screen for P. falciparum growth inhibition project (AID 2304).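 Also: 0% = vehicle and 100% = reference inhibitor.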 The conditions noted are these: P. falciparum 3D7 crude extract, LDH APAD/NBT absorbance; at 2 µM; active compounds read high. Background: Counterscreens check selectivity or assay interference.

Assay [4] is described as follows: inhibition of 3D7 malaria parasite growth – strain 3D7 (AID 2306).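 Also: 0% = DMSO wells and 100% = chloroquine plus artemisinin control wells.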 The conditions noted are these: P. falciparum 3D7 erythrocytic growth, LDH absorbance, 72 h; at 2 µM; active compounds read high.
In assay [5] the target is Calcium-dependent protein kinase 1 (Plasmodium falciparum (isolate 3D7)) (UniProt P62344). The assay is described as follows: PfCDPK1 kinase inhibitors, biochemical, TCAMS library (AID 1159585; cut-off not given, nearly all actives have IC50 up to about 0.98 µM;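 also: inhibitors leave more ATP so luminescence rises with inhibition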). The conditions noted are these: recombinant PfCDPK1, Kinase-Glo ATP depletion luminescence. In general terms: Kinase-Glo measures the ATP left after a reaction by luminescence.
Assay [6] has as its target Plasmodium falciparum protein kinase 6 (PK6, PF3D7_1337100) (UniProt Q8IDW1). The assay is described as follows: PfPK6 kinase inhibitors, biochemical, TCAMS library (AID 1159586). The conditions noted are these: recombinant PfPK6, Kinase-Glo ATP depletion luminescence.
The target in assay [7] is Protein kinase 7 (PK7), Plasmodium falciparum 3D7 (PF3D7_0213400) (UniProt Q7YTF7). Put plainly: inhibition of Plasmodium PK7 catalytic activity – biochemical, TCAMS antimalarial set, Kinase-Glo luminescence (AID 1159587). The conditions noted are these: recombinant PfPK7, Kinase-Glo ATP depletion luminescence.
Assay [8] has as its target Calcium-dependent protein kinase 4 (Plasmodium falciparum (isolate 3D7)) (UniProt Q8IBS5). The assay is described as follows: PfCDPK4 kinase inhibitors, biochemical, TCAMS library (AID 1159588; cut-off not given, nearly all actives have IC50 up to about 0.91 µM). Conditions: recombinant PfCDPK4, Kinase-Glo ATP depletion luminescence.

A number with no mark means an inactive call. For part of these data: Results with a measured potency or affinity are listed apart. Activity calls are given as the source filed them. Unless noted, no rule for the calls is given here.

Chain of L-lactate dehydrogenase (Plasmodium falciparum (isolate CDC / Honduras)) (Q27743 whole entry, looked up): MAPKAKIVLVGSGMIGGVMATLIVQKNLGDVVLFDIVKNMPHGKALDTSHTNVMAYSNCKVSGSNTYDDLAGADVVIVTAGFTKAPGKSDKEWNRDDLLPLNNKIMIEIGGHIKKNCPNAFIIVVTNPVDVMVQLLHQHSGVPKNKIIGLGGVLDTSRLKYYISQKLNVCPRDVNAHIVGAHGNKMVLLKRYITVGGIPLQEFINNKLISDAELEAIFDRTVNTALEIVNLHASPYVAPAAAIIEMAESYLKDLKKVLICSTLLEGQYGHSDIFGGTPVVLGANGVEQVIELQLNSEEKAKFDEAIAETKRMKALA
Chain of Calcium-dependent protein kinase 4 (Plasmodium falciparum (isolate 3D7)) (Q8IBS5 whole entry, looked up): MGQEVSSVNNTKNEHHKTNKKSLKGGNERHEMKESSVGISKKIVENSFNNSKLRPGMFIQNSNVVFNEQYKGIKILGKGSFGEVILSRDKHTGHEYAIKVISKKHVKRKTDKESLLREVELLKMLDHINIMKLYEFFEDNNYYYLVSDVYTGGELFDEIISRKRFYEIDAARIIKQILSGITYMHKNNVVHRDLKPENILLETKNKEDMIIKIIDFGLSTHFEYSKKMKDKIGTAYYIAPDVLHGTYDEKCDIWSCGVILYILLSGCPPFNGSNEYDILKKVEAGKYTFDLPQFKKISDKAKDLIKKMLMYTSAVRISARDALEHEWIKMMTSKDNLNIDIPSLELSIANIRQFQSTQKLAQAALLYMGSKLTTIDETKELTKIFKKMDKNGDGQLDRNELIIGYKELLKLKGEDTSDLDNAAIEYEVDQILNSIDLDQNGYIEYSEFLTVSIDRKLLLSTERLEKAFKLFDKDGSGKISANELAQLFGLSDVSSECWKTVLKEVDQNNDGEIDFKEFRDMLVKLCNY
Chain of Protein kinase 7 (PK7), Plasmodium falciparum 3D7 (PF3D7_0213400) (Q7YTF7 1-343): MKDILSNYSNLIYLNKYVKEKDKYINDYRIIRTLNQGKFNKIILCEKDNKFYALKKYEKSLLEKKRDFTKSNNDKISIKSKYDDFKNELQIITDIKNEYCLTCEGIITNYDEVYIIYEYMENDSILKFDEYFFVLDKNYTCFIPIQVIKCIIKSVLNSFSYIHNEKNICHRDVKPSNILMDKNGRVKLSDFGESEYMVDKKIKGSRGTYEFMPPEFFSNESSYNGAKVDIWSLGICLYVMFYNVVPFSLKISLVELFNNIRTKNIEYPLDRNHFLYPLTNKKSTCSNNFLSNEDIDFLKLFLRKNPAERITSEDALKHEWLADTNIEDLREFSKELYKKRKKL
Chain of Plasmodium falciparum protein kinase 6 (PK6, PF3D7_1337100) (Q8IDW1 1-305): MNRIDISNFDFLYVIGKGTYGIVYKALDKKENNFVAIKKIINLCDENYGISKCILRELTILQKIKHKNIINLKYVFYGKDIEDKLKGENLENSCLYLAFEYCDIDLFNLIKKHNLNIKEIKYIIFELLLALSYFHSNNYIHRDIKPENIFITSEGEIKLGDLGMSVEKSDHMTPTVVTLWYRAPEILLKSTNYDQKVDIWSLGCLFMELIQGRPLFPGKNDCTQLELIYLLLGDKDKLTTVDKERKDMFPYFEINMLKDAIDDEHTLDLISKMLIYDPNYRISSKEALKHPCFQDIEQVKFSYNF
Chain of Calcium-dependent protein kinase 1 (Plasmodium falciparum (isolate 3D7)) (P62344 whole entry, looked up): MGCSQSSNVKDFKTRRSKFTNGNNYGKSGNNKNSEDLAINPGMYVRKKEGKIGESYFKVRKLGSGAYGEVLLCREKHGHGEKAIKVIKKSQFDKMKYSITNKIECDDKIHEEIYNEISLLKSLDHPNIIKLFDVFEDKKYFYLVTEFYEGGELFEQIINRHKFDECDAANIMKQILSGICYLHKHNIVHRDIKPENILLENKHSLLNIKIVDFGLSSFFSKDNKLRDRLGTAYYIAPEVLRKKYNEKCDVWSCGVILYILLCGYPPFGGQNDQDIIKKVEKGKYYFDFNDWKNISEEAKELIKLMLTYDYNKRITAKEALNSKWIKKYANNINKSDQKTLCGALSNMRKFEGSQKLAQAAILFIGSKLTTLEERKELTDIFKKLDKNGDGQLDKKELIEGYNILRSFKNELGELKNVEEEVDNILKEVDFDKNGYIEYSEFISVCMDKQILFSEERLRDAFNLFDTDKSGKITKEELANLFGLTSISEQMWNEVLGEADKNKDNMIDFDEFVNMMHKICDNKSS

What is called inhibition is the change of the read-out against control, counted positive when it falls. On to `CC(C)c1ccc(NC(=O)Nc2ccc(CCNCCCc3ccccc3)cc2)cc1`, for which the growth inhibition in assay [1] was 56% (active); in assay [4] it was 101% (active). Besides, the inhibition is 22% in assay [2] and 1% in assay [3]. Further, the outcome in assay [5], in assay [6], in assay [7] and in assay [8] was inactive.
Turning to `CN(Cc1ccccc1)C(=O)CCNS(=O)(=O)c1cc(Br)cnc1N`, the growth inhibition is 61% (active) in assay [1] and 91% (active) in assay [4]. Further, the inhibition is -5% in assay [2] and 4% in assay [3]. Further, the result in assay [5], in assay [6], in assay [7] and in assay [8] was inactive.
As for `COC(=O)c1cccc(CNCc2cccc(-c3ccc(-c4nc5ccccc5[nH]4)cc3)c2)c1`, the results for the growth inhibition in assay [1] and in assay [4] were 51% (active) and 99% (active), respectively. In addition, the values for the inhibition in assay [2] and in assay [3] were -3% and 4%, respectively. Also, the outcome in assay [5], in assay [6], in assay [7] and in assay [8] was inactive.
As for `Cc1cc(Nc2ccc(Cl)c(Cl)c2)n2nc(C)nc2n1`, the growth inhibition in assay [1] and in assay [4] was 97% (active) each time. Also, the inhibition is 6% in assay [2] and -4% in assay [3]. The outcome in assay [5], in assay [6], in assay [7] and in assay [8] was inactive.
Turning to `COCCOc1ccc(C(F)(F)F)cc1NC(=O)Cc1c(F)cccc1Cl`, the values for the growth inhibition in assay [1] and in assay [4] were 74% (active) and 88% (active), respectively. In addition, the inhibition in assay [2] was 18%; in assay [3], 2%. The outcome in assay [5], in assay [6], in assay [7] and in assay [8] was inactive.
Consider `COc1ccc(S(=O)(=O)NC2CCN(c3ccnc4cc(Cl)ccc34)C2)cc1` (centres undefined), for which the growth inhibition is 86% (active) in assay [1] and 100% (active) in assay [4]. Further, the inhibition was 12% in assay [2] and -2% in assay [3]. For the same molecule, the outcome in assay [5], in assay [6], in assay [7] and in assay [8] was inactive.
For `Nc1cccc(CNCc2ccc(-c3ccc(-c4nc5ccc(C(F)(F)F)cc5[nH]4)s3)cc2)c1`, the growth inhibition in assay [1] is 98% (active); in assay [4] it was 102% (active). Further, the inhibition is 28% in assay [2] and -2% in assay [3]. The result in assay [5], in assay [6], in assay [7] and in assay [8] was inactive.
For the molecule `COc1ccccc1CCNc1nc(C)cc(N[C@@H](Cc2ccccc2)C(=O)NCc2cccc(F)c2)n1`, the results for the growth inhibition in assay [1] and in assay [4] were 86% (active) and 99% (active), respectively. For the same molecule, the inhibition in assay [2] is 31%; in assay [3], -2%. Besides, the result in assay [5], in assay [6], in assay [7] and in assay [8] was inactive.
For the molecule `COc1ccc2nccc([C@@H](O)CN3CC[C@H](NCc4nc5c(cc4Cl)OCC(=O)N5)[C@H](F)C3)c2c1`, the values for the growth inhibition in assay [1] and in assay [4] were 29% and 84% (active), respectively. Besides, the inhibition in assay [2] and in assay [3] was 4% in each case. Moreover, the result in assay [5], in assay [6], in assay [7] and in assay [8] was inactive.
Regarding `CON=Cc1ccn(-c2ccc(O)c3c2C[C@H]2C[C@H]4[C@H](N(C)C)C(=O)C(C(N)=O)=C(O)[C@@]4(O)C(=O)C2=C3O)c1`, the growth inhibition in assay [1] is 70% (active); in assay [4] it was 96% (active). Besides, the inhibition in assay [2] was 3%; in assay [3] it was -1%. The outcome in assay [5], in assay [6], in assay [7] and in assay [8] was inactive.
For `CCOC(=O)CNC(=O)N1CCN(C(=O)NCC(=O)OCC)CC1`, the growth inhibition in assay [1] was 0%; in assay [4], 93% (active). Further, the inhibition was -9% in assay [2] and -2% in assay [3]. The result in assay [5], in assay [6], in assay [7] and in assay [8] was inactive.
As for `Cc1cccc2[nH]c(-c3ccc(-c4ccc(CNCCNC(=O)c5ccnn5C)cc4)cc3)nc12`, the results for the growth inhibition in assay [1] and in assay [4] were 98% (active) and 102% (active), respectively. In addition, the inhibition was 29% in assay [2] and -2% in assay [3]. Besides, the outcome in assay [5], in assay [6], in assay [7] and in assay [8] was inactive.
For the molecule `Cc1cccc2[nH]c(-c3cccc(-c4cccc(NC(=O)Nc5ccsc5)c4)c3)nc12`, the values for the growth inhibition in assay [1] and in assay [4] were 41% and 102% (active), respectively. Moreover, the figures for the inhibition in assay [2] and in assay [3] were 15% and -3%, respectively. In addition, the result in assay [5], in assay [6], in assay [7] and in assay [8] was inactive.
For `COc1ccc(CCNCCCCCCNCCCc2ccc(Cl)cc2)cc1OC`, the growth inhibition in assay [1] was 2%; in assay [4], 96% (active). Besides, the inhibition was 36% in assay [2] and 1% in assay [3]. The outcome in assay [5], in assay [6], in assay [7] and in assay [8] was inactive.
As to `CC(Cc1ccc(NC(=O)c2ccc(CC(C)NCc3ccc(Cl)c(Cl)c3)cc2)cc1)NCCc1cccc(Cl)c1` (centres undefined), the values for the growth inhibition in assay [1] and in assay [4] were 33% and 92% (active), respectively. Besides, the figures for the inhibition in assay [2] and in assay [3] were 26% and 4%, respectively. Further, the outcome in assay [5], in assay [6], in assay [7] and in assay [8] was inactive.
With `CNCCNCc1cccc(-c2cccc(-c3nc4c(C)cccc4[nH]3)c2)c1`, the growth inhibition is 9% in assay [1] and 98% (active) in assay [4]. For the same molecule, the values for the inhibition in assay [2] and in assay [3] were 6% and 1%, respectively. The outcome in assay [5], in assay [6], in assay [7] and in assay [8] was inactive.
Take `COc1ccc(CN(C)CCCc2ccc(NC(=O)c3cc4ccccc4[nH]3)cc2)cc1OC`: the growth inhibition was 31% in assay [1] and 97% (active) in assay [4]. Further, the inhibition in assay [2] is 39%; in assay [3] it was -5%. Also, the result in assay [5], in assay [6], in assay [7] and in assay [8] was inactive.
Consider `CCCCN(C)CC#Cc1ccc2[nH]c(C)c(Cl)c(=O)c2c1`, for which the growth inhibition in assay [1] was 97% (active); in assay [4], 98% (active). The inhibition is -2% in assay [2] and -6% in assay [3]. The outcome in assay [5], in assay [6], in assay [7] and in assay [8] was inactive.
